# From the supplement of paper PMC13380429
# Test system: Vero E6 infected with SARS-CoV-2
# Test: morphology score (similarity to uninfected cells); higher = more like uninfected cells
# Conditions: 24 h
row,SMILES,morphology score
1,CCCc1cc(=O)[nH]c(=S)[nH]1 [propylthiouracil] (10 µM),0.00376
2,COc1cc(F)c(C(C)C)cc1-c1ccc(C(F)(F)F)cc1CN1C(=O)O[C@H](c2cc(C(F)(F)F)cc(C(F)(F)F)c2)[C@@H]1C [anacetrapib] (10 µM),0.116
3,C[C@@H](C1=C(CCN(C)C)Cc2ccccc21)c1ccccn1 (racemic) [dimetindene] (10 µM),0.121
4,Cc1cccc(CN2CCN(C(c3ccccc3)c3ccc(Cl)cc3)CC2)c1 (stereo not given) [meclizine] (10 µM),0.0755
5,COc1cccc(Nc2c(C(N)=O)cnc3c(C)cc(S(=O)(=O)c4cccc(C(=O)N(C)C)c4)cc23)c1 (10 µM),0.345
6,CCOc1cc2ncc(C#N)c(Nc3ccc(OCc4cccc(F)c4)c(Cl)c3)c2cc1NC(=O)/C=C/CN(C)C (10 µM),-0.202
7,Nc1nonc1/C(=N/O)Nc1ccc(F)c(Cl)c1 (10 µM),0.043
8,CCCCc1nc(Cl)c(C(=O)O)n1Cc1ccc(-c2ccccc2-c2nn[nH]n2)cc1 [carboxylosartan] (10 µM),-0.00666
9,CC(O)(CS(=O)(=O)c1ccc(F)cc1)C(=O)Nc1ccc(C#N)c(C(F)(F)F)c1 (stereo not given) [bicalutamide] (10 µM),-0.00454
10,C[C@]12C=CC(=O)N[C@@H]1CC[C@@H]1[C@@H]2CC[C@]2(C)[C@@H](C(=O)Nc3cc(C(F)(F)F)ccc3C(F)(F)F)CC[C@@H]12 [dutasteride] (10 µM),0.111
11,O=C(O)c1cn(C2CC2)c2cc(N3CCNCC3)c(F)cc2c1=O [ciprofloxacin] (10 µM),0.046
12,O=[N+]([O-])c1cc(O)c(O)c([N+](=O)[O-])c1 (10 µM),0.123
13,COc1c2occc2c(OC)c2c(=O)cc(C)oc12 [khellin] (10 µM),-0.102
14,CS(=O)(=O)c1ccc([C@@H](O)[C@@H](CF)NC(=O)C(Cl)Cl)cc1 [florfenicol] (10 µM),-0.00265
15,CCC[N+]12[C@H](O)[C@@H](CC)[C@@H]3C[C@H]1[C@@H]1N(C)c4ccccc4[C@]14C[C@H]2[C@@H]3[C@H]4O [neo-gilurytmal] (10 µM),-0.0363
16,CCNC(=O)c1noc(-c2cc(C(C)C)c(O)cc2O)c1-c1ccc(CN2CCOCC2)cc1 (0.833333 µM),0.0632
17,C[C@]12CCC(=O)C=C1CC[C@@H]1[C@@H]2[C@@H](O)C[C@@]2(C)[C@H]1CC[C@]2(O)C(=O)COC(=O)CCC(=O)O [hydrocortisone-hemisuccinate] (10 µM),-0.338
18,CO[C@H](C(=O)[C@@H](O)[C@@H](C)O)[C@@H]1Cc2cc3cc(O[C@H]4C[C@@H](O[C@H]5C[C@@H](O)[C@H](O)[C@@H](C)O5)[C@@H](O)[C@@H](C)O4)c(C)c(O)c3c(O)c2C(=O)[C@H]1O[C@H]1C[C@@H](O[C@H]2C[C@@H](O[C@H]3C[C@](C)(O)[C@H](O)[C@@H](C)O3)[C@H](O)[C@@H](C)O2)[C@H](O)[C@@H](C)O1 [plicamycin] (10 µM),-0.159
19,Cc1ccnc2c1CCCC2C(N)=S (stereo not given) [isotiquimide] (10 µM),0.0559
20,CCc1cc2c(s1)-n1c(C)nnc1CN=C2c1ccccc1Cl [etizolam] (10 µM),-0.0349
21,Cc1ccnc(NC(=O)C(C)c2cccc(C(=O)c3ccccc3)c2)c1 (stereo not given) [piketoprofen] (10 µM),-0.109
22,CCOC(=O)Nc1ccc2c(c1)N(C(=O)CN(CC)CC)c1ccccc1CC2 (10 µM),0.0358
23,C=CC(=O)c1ccc2ccccc2c1 [JAK3-inhibitor-V] (10 µM),0.0151
24,COc1ccc(S(=O)(=O)N(C(C)=O)c2ccccc2/C=C/c2cc[n+]([O-])cc2)cc1 (10 µM),-0.108
25,CCOC(=O)CSCCC1NC(C(=O)O)CS1 (stereo not given) [letosteine] (10 µM),-0.0697
26,CCN1CCC(n2cc(CNc3cc(Cl)c4ncc(C#N)c(Nc5ccc(F)c(Cl)c5)c4c3)nn2)CC1 [cot-inhibitor-2] (10 µM),0.683
27,CCCCCCCC/C=C\CCCCCCCC(N)=O [oleamide] (10 µM),0.242
28,COc1ccc2cccc(CCNC(C)=O)c2c1 [agomelatine] (10 µM),0.11
29,CC1(C)CCC(C)(C)c2cc(C3(c4ccc(C(=O)O)cc4)OCCO3)ccc21 (10 µM),-0.00895
30,CC(=O)Nc1ccc(C(=O)Nc2ccccc2N)cc1 [tacedinaline] (0.833333 µM),-0.0863
